Measurements published in PubChem BioAssay.
Active and inactive are the calls of the source.

What was measured:
[1] = binders of probe aFSTL3 on microarray, primary screen, stem cell growth factor project, biochemical, small-molecule microarray, fluorescence 635/667 (AID 1064); settings: higher = more signal;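 also: measures binding of the biotinylated anti-FSTL3 antibody to printed compounds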
[2] = binders from COS7 lysate, DM2A8 probe, primary screen, torsin A project, cell lysate, small-molecule microarray, fluorescence 635/667 (AID 1065); settings: higher = more signal, COS7 lysate expressing mutant human TOR1A
[3] = binders of probe aFGF2 on microarray, primary screen, stem cell growth factor project, biochemical, small-molecule microarray, fluorescence 635/667 (AID 1067); settings: higher = more signal;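 also: measures binding of biotinylated aFGF2 protein to printed compounds on slides; z-score merges feature fluorescence and signal-to-noise across triplicate slides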
[4] = binders of probe aFGF10 on microarray, primary screen, stem cell growth factor project, biochemical, small-molecule microarray, fluorescence 635/667 (AID 1071); settings: higher = more signal;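 also: score merges 667 nm spot intensity and signal to noise from triplicate slides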
[5] = target: Neurogenic locus notch homolog protein 2 (Homo sapiens) (UniProt Q04721); assay: Notch2 binders on small-molecule microarrays, primary screen, biochemical, small-molecule microarray, 635 nm fluorescence, stem cell growth factors (AID 1073); settings: Notch2 binding, higher = more signal
[6] = target: Pro-neuregulin-1, membrane-bound isoform (Homo sapiens) (UniProt Q02297); assay: NRG1 binders on small-molecule microarrays, primary screen, psychiatric disease protein project, biochemical, small-molecule microarray, fluorescence 635/667 (AID 1075); settings: NRG1 binding, 635 nm fluorescence, higher = more signal;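 also: score combines 667 nm spot fluorescence with signal to noise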
[7] = system: Neuregulin-1 EGF-like domain; assay: binders of neuregulin-1 EGF-like domain, primary screen, biochemical, small-molecule microarray, 635 nm fluorescence (AID 1081); settings: small-molecule microarray binding, higher = more signal;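 also: binding of the protein to compounds printed on small-molecule microarray slides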
[8] = FRG1 promoter luciferase signal modulators, primary screen, FRG1 inhibition for FSHD, cell-based, C2C12 myotubes, firefly/Renilla luciferase, luminescence (AID 1084); settings: higher = more signal, called active from +8 up or from −8 down
[9] = binders of probe aFST on microarray, primary screen, stem cell growth factor project, biochemical, small-molecule microarray, fluorescence 635/667 (AID 1086); settings: higher = more signal;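 also: score merges 667 nm fluorescence with signal-to-noise of each printed compound spot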
[10] = binders of probe aHhip on microarray, primary screen, stem cell growth factor project, biochemical, small-molecule microarray, fluorescence 635/667 (AID 1087); settings: higher = more signal;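 also: score merges spot fluorescence at 667nm with spot signal to noise ratio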
[11] = system: PRMT1 (protein arginine N-methyltransferase 1); assay: PRMT1 binders on small-molecule microarrays, primary screen, biochemical, small-molecule microarray, 635 nm fluorescence (AID 1088); settings: small-molecule microarray binding, higher = more signal;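 also: binding of Prmt1 protein to compounds spotted on small-molecule microarray slides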
[12] = yeast growth modulation, basal conditions, primary screen, YJM789 clinical isolate, OD600, 24 h (AID 1089);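 also: growth of clinical yeast isolate S. cerevisiae YJM 789 seeded 1000 cells per well; test concentration not given here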; settings: S. cerevisiae YJM789 growth, higher = more signal, called active from +8 up or from −8 down
[13] = fission yeast growth modulation, primary screen, strain 972, OD600, 24 h, no modulator (AID 1090);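 also: basal condition with compound alone and no growth modifier present; test concentration not given here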; settings: S. pombe 972 growth, higher = more signal, called active from +8 up or from −8 down
[14] = S. cerevisiae growth modulation with rapamycin, primary screen, strain BY4716, OD600, 96 h (AID 1091); settings: higher = more signal, called active from +8 up or from −8 down; also: test concentration not given here
[15] = target: Torsin-1A-interacting protein 2 (Homo sapiens) (UniProt Q8NFQ8); assay: LULL1 binders on small-molecule microarray, primary screen, cell lysate, human LULL1 lysate, 635/667 nm fluorescence (AID 1092); settings: hLULL1 lysate binding, 635 nm fluorescence, higher = more signal;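 also: probe is lysate of COS7 cells overexpressing human LULL1; score merges per-feature 667 nm fluorescence with signal-to-noise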
[16] = E. coli growth modulation, two-sided OD650, primary screen, E. coli filamentation project, strain DRC41, 24 h (AID 1093); settings: OD650, 24 h, higher = more signal, called active from +8 up or from −8 down;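 also: MC1000 strain lacking acrAB efflux and sulA so SOS filamentation is blocked; test concentration not given here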
[17] = small-molecule microarray binders of probe aLefty2, primary screen, biochemical, biotinylated probe, 635/667 nm fluorescence (AID 1094); settings: higher = more signal;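 also: score merges spot fluorescence near 667 nm with spot signal-to-noise ratio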
[18] = system: Noggin (protein binding on small-molecule microarray); assay: Noggin binders on small-molecule microarray, primary screen, biochemical, 635/667 nm fluorescence (AID 1095); settings: 635 nm fluorescence, higher = more signal;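 also: score merges 667 nm feature fluorescence with signal to noise over triplicate slides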
[19] = target: Neurogenic locus notch homolog protein 3 (Homo sapiens) (UniProt Q9UM47); assay: NOTCH3 binders on small-molecule microarray, primary screen, biochemical, 635/667 nm fluorescence (AID 1096); settings: NOTCH3 binding, 635 nm fluorescence, higher = more signal
[20] = small-molecule microarray binders of probe aEGFR, primary screen, biochemical, biotinylated probe, 635/667 nm fluorescence (AID 1097); settings: higher = more signal;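 also: probe is a biotinylated anti-EGFR antibody binding compounds printed on slides; score combines fluorescence near 667 nm and signal to noise of each spot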

Sequence of Neurogenic locus notch homolog protein 2 (Homo sapiens) (Q04721 whole entry, looked up, canonical isoform): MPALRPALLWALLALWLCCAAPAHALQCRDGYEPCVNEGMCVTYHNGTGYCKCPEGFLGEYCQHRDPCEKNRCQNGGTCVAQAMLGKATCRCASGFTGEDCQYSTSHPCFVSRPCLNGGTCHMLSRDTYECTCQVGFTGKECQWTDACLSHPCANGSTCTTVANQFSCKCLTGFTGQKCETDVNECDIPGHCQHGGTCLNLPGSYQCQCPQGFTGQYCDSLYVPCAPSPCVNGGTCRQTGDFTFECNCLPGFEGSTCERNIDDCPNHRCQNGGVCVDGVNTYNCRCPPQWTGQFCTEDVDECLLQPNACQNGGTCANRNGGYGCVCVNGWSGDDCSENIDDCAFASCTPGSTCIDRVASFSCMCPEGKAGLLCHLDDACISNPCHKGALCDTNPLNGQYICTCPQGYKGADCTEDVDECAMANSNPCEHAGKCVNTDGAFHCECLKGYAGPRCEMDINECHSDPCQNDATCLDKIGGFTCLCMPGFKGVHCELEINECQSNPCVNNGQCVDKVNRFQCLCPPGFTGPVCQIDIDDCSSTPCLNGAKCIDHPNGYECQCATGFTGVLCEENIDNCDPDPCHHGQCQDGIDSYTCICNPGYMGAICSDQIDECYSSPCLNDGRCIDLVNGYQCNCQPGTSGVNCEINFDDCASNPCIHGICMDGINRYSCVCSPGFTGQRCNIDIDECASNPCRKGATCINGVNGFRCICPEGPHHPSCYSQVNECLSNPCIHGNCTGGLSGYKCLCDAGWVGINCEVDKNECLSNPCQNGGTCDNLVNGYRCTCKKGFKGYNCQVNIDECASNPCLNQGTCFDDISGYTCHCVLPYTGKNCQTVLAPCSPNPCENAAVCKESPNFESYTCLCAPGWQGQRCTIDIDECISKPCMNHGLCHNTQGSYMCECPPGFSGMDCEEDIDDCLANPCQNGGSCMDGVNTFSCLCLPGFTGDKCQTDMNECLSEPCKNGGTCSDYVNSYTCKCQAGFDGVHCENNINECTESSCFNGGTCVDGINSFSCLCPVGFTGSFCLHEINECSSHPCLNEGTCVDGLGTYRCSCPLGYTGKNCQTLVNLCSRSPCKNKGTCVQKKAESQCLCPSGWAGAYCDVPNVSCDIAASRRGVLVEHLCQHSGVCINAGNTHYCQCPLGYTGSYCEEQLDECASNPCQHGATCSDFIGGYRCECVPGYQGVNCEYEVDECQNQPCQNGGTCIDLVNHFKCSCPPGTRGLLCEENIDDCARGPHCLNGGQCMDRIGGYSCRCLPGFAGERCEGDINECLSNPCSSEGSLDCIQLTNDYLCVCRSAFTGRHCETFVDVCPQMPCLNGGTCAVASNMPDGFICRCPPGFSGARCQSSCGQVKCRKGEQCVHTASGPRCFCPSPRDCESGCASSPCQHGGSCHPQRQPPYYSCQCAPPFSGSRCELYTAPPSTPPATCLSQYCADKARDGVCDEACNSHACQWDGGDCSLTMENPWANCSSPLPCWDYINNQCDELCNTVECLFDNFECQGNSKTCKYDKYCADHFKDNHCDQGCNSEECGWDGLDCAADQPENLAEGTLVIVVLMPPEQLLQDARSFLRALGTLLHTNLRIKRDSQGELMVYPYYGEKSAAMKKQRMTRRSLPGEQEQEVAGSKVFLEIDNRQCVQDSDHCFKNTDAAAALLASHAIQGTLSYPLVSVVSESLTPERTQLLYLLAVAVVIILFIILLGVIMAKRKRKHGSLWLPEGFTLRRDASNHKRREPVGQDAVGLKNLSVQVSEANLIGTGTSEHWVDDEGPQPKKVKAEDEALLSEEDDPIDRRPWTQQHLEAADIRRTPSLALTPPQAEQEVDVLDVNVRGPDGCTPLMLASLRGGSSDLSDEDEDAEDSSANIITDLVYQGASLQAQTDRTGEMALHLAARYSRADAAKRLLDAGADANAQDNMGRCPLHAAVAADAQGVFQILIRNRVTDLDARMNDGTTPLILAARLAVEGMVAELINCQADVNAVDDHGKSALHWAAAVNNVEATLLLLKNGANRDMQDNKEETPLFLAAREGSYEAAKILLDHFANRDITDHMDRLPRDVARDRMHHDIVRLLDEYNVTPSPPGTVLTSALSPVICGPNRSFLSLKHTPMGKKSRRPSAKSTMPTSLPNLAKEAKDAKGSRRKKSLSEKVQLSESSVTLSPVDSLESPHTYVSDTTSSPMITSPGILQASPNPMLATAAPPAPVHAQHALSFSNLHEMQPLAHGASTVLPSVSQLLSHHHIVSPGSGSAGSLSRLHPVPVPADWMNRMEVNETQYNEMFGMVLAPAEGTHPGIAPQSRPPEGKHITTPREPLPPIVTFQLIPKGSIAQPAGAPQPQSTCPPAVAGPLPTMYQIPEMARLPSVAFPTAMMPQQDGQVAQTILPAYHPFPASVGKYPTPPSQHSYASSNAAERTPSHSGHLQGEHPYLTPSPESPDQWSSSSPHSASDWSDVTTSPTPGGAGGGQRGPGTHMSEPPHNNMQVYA
Sequence of Neurogenic locus notch homolog protein 3 (Homo sapiens) (Q9UM47 whole entry, looked up): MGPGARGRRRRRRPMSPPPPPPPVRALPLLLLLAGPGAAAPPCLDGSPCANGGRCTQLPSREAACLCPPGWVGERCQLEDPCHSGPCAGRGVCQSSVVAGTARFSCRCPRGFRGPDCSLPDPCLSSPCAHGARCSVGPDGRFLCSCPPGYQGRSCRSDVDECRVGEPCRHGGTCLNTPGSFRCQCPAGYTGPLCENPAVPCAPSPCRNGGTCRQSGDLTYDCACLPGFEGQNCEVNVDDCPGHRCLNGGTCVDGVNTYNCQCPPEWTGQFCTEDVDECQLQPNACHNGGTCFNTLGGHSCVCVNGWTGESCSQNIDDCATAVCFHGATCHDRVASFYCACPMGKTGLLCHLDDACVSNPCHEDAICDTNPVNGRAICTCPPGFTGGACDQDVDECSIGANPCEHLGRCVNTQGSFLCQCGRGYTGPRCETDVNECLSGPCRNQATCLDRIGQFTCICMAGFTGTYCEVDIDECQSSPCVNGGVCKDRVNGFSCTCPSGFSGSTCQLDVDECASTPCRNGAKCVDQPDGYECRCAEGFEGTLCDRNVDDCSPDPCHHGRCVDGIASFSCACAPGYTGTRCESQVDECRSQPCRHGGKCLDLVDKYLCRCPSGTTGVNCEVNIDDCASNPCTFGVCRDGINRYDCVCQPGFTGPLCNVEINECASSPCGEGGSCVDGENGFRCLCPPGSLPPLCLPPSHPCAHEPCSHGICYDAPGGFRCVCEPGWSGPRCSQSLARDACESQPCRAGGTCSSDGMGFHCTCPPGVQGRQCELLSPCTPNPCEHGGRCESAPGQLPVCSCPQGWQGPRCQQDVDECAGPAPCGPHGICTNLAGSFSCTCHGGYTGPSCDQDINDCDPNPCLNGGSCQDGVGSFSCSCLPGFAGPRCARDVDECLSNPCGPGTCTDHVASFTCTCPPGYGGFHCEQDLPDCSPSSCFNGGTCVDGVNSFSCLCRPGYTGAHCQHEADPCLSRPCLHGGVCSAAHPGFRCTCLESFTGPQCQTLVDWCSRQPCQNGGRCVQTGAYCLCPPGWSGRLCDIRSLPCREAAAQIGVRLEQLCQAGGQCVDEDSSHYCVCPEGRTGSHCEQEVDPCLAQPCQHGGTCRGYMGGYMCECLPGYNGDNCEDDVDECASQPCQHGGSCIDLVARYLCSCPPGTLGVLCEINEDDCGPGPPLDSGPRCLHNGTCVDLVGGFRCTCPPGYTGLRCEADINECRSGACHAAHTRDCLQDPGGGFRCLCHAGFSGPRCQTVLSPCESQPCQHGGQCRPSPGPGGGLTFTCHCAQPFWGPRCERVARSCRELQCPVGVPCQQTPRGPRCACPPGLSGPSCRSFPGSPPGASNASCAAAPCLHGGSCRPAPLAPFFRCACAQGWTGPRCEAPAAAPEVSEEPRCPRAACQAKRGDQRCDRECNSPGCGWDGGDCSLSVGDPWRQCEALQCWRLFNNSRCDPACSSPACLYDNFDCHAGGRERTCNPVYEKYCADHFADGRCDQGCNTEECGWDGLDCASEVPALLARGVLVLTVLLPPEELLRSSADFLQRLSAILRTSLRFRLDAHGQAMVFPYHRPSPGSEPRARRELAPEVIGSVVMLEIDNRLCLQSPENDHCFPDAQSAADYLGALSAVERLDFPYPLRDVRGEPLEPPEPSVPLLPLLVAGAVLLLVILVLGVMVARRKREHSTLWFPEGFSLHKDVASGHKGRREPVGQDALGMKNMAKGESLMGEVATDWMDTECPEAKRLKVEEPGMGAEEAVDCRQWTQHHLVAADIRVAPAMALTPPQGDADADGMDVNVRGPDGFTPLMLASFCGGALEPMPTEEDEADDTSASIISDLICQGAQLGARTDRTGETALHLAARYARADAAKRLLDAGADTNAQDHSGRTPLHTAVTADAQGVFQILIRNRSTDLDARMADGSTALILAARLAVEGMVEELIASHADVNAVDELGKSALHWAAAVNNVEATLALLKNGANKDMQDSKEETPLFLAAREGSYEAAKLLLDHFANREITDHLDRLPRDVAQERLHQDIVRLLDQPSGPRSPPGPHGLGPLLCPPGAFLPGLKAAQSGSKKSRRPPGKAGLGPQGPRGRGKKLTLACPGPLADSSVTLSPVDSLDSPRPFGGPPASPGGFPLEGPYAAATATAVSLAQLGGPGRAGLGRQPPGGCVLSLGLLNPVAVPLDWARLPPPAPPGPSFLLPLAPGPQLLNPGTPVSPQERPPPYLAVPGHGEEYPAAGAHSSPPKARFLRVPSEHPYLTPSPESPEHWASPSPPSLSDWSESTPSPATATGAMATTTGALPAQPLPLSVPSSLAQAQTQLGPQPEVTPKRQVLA

**Q.** What does the source list for COC(=O)C1=CC(CCCO)=CC(C2CC2)N(Cc2cccc(OC(F)(F)F)c2)C=C1C(=O)OC (stereo not given)?
**A.** composite z-score [1]: -0.207; composite z-score [2]: -0.166; composite z-score [3]: -0.0265; composite z-score [4]: 0.216; composite z-score [5]: 0.515; composite z-score [6]: 1.14; composite z-score [7]: 1.25; z-score [8]: 0.503 (inactive); composite z-score [9]: 0.497; composite z-score [10]: -0.0645; composite z-score [11]: 1.13; z-score [12]: -2.46 (inactive); z-score [13]: -1.06 (inactive); z-score [14]: -2.24 (inactive); composite z-score [15]: 2.82; z-score [16]: -2.57 (inactive); composite z-score [17]: 0.0386; composite z-score [18]: -0.273; composite z-score [19]: 0.749; composite z-score [20]: -0.0353

**Q.** Which results are given for CC1(C)OC[C@@]23C=C(Br)[C@@H](C[C@H]12)[C@@]1(CO1)C3=O?
**A.** composite z-score [1]: -0.401; composite z-score [2]: 0.374; composite z-score [3]: -0.105; composite z-score [4]: 0.403; composite z-score [5]: 0.517; composite z-score [6]: 0.146; composite z-score [7]: 0.149; z-score [8]: -0.468 (inactive); composite z-score [9]: 0.0965; composite z-score [10]: -0.0423; composite z-score [11]: -0.0986; z-score [12]: 0.409 (inactive); z-score [13]: -1.24 (inactive); z-score [14]: 0.125 (inactive); composite z-score [15]: -0.202; z-score [16]: -0.665 (inactive); composite z-score [17]: -0.153; composite z-score [18]: 0.232; composite z-score [19]: 0.378; composite z-score [20]: -0.109

**Q.** For CC(C)C[C@@H]1NC(=O)[C@@H]2C[C@H](C(=O)O)[C@H](c3ccc(O)cc3)N2C1=O, which composite z-score [1] is on record?
**A.** -0.451

**Q.** And the composite z-score [2]?
**A.** 1.9

**Q.** And the composite z-score [3]?
**A.** -0.121

**Q.** And the composite z-score [4]?
**A.** 0.338

**Q.** And the composite z-score [5]?
**A.** 0.529

**Q.** What about the composite z-score [6] of the same compound?
**A.** 0.833

**Q.** What about the composite z-score [7] of the same compound?
**A.** 1.23

**Q.** What about the z-score [8] of the same compound?
**A.** -0.93 (inactive)

**Q.** What about the composite z-score [9] of the same compound?
**A.** 0.186

**Q.** And the composite z-score [10]?
**A.** 0.0373

**Q.** And the composite z-score [11]?
**A.** 1.54

**Q.** And the z-score [12]?
**A.** -1.45 (inactive)

**Q.** What about the z-score [13] of the same compound?
**A.** -1.34 (inactive)

**Q.** And the z-score [14]?
**A.** -0.42 (inactive)

**Q.** What about the composite z-score [15] of the same compound?
**A.** 1.77

**Q.** And the z-score [16]?
**A.** 2.31 (inactive)

**Q.** What about the composite z-score [17] of the same compound?
**A.** -0.0433

**Q.** What about the composite z-score [18] of the same compound?
**A.** 1.02

**Q.** What about the composite z-score [19] of the same compound?
**A.** 1.09

**Q.** And the composite z-score [20]?
**A.** 0.0226

**Q.** For COCCOC(=O)N1C(=O)[C@@]2(c3cc(C#CCC(C(=O)OC)C(=O)OC)ccc31)[C@H](C(=O)N1CCc3cc(OC)c(OC)cc3C1)[C@H]1C(=O)O[C@H](c3ccccc3)[C@H](c3ccccc3)N1[C@@H]2c1ccc(O)cc1, which composite z-score [1] is on record?
**A.** -0.318

**Q.** What about the composite z-score [2] of the same compound?
**A.** 0.731

**Q.** What about the composite z-score [3] of the same compound?
**A.** 0.0732

**Q.** What about the composite z-score [4] of the same compound?
**A.** 0.858

**Q.** And the composite z-score [5]?
**A.** 1.54

**Q.** What about the composite z-score [6] of the same compound?
**A.** 0.729

**Q.** And the composite z-score [7]?
**A.** 1.23

**Q.** What about the z-score [8] of the same compound?
**A.** 0.217 (inactive)

**Q.** What about the composite z-score [9] of the same compound?
**A.** 0.346

**Q.** What about the composite z-score [10] of the same compound?
**A.** -0.0459

**Q.** What about the composite z-score [11] of the same compound?
**A.** 1.54

**Q.** And the z-score [12]?
**A.** 0.215 (inactive)

**Q.** And the z-score [13]?
**A.** 0.233 (inactive)

**Q.** What about the z-score [14] of the same compound?
**A.** 0.773 (inactive)

**Q.** And the composite z-score [15]?
**A.** 1.99

**Q.** What about the z-score [16] of the same compound?
**A.** 0.204 (inactive)

**Q.** What about the composite z-score [17] of the same compound?
**A.** 0.0704

**Q.** And the composite z-score [18]?
**A.** 1.19

**Q.** What about the composite z-score [19] of the same compound?
**A.** 1.08

**Q.** What about the composite z-score [20] of the same compound?
**A.** 0.135
